In all, about 9,900 sequences were measured (“r (bound/input frequency ratio)”: median about 0.7, highest 2% from about 6.5 on). For the sample, the highest values were picked, then their nearest neighbours and some sequences at random.
B1: ENSMUSG00000058297.26|Spock2 (ssRNA)
RNA: GGGAGUUCUACAGUCCGACGAUCGCUUCGAUAUCCGCAUGCUAGGCCAGAAGAGACCUGGACAACAGCAGGCAACUUAGCAAAUGGAUCCGGAAGUCAGUGCGGAGGACCCUGGCUCCAGUGGGGGAGGACUGGGGAGUGUGGCUUGUGUGUAUGUGUGAUAUGAGAUGUGUGUGUAUGAUGUGAGAUGUGAGUGUGUGAUGUGAGAUGUGUGUAUGUGAGAUGUGUGUGUGUGUGUGUGUGUGUGUGAUGUGAGUCACCCAAAGGUCCCUAUGUUAUUGAUUUUCAAAUGCACACUUUCACACUCUUGCGGUCGCACUAGUGUGGAAUUCUCGGGUGUCAAGG
B2: ENSMUSG00000058297.25|Spock2 (ssRNA)
RNA: GGGAGUUCUACAGUCCGACGAUCGCUUCGAUAUCCGCAUGCUAAAGACAGGCCAGAAGAGACCUGGACAACAGCAGGCAACUUAGCAAAUGGAUCCGGAAGUCAGUGCGGAGGACCCUGGCUCCAGUGGGGGAGGACUGGGGAGUGUGGCUUGUGUGUAUGUGUGAUAUGAGAUGUGUGUGUAUGAUGUGAGAUGUGAGUGUGUGAUGUGAGAUGUGUGUAUGUGAGAUGUGUGUGUGUGUGUGUGUGUGUGUGAUGUGAGUCACCCAAAGGUCCCUAUGUUAUUGAUUUUCAAAUGCACACUCUCUUGCGGUCGCACUAGUGUGGAAUUCUCGGGUGUCAAGG
B3: ENSMUSG00000058297.23|Spock2 (ssRNA)
RNA: GGGAGUUCUACAGUCCGACGAUCGCUUCGAUAUCCGCAUGCUACCGACGGCCAGAAAGACAGGCCAGAAGAGACCUGGACAACAGCAGGCAACUUAGCAAAUGGAUCCGGAAGUCAGUGCGGAGGACCCUGGCUCCAGUGGGGGAGGACUGGGGAGUGUGGCUUGUGUGUAUGUGUGAUAUGAGAUGUGUGUGUAUGAUGUGAGAUGUGAGUGUGUGAUGUGAGAUGUGUGUAUGUGAGAUGUGUGUGUGUGUGUGUGUGUGUGUGAUGUGAGUCACCCAAAGGUCCCUAUGUUAUUGAUUUUCUCUUGCGGUCGCACUAGUGUGGAAUUCUCGGGUGUCAAGG
B4: ENSMUSG00000058297.23|Spock2|113:117;121:134;143:154;168:174;183:192;198:223 (ssRNA)
RNA: GGGAGUUCUACAGUCCGACGAUCGCUUCGAUAUCCGCAUGCUACCGACGGCCAGAAAGACAGGCCAGAAGAGACCUGGACAACAGCAGGCAACUUAGCAAAUGGAUCCGGAAGUCAGUGCGGAGGACCCUGGCUCCAGUGGGGGAGGACUGGGGACACACGCUACACACAUACACACAUAUGAGAACACACACAUACAUGUGAGAUGUGACACACACAUGUGAGAACACACAUACUGAGAACACACACACACACACACACACACACAUGUGAGUCACCCAAAGGUCCCUAUGUUAUUGAUUUUCUCUUGCGGUCGCACUAGUGUGGAAUUCUCGGGUGUCAAGG
B5: ENSMUSG00000058297.24|Spock2 (ssRNA)
RNA: GGGAGUUCUACAGUCCGACGAUCGCUUCGAUAUCCGCAUGCUAGCCAGAAAGACAGGCCAGAAGAGACCUGGACAACAGCAGGCAACUUAGCAAAUGGAUCCGGAAGUCAGUGCGGAGGACCCUGGCUCCAGUGGGGGAGGACUGGGGAGUGUGGCUUGUGUGUAUGUGUGAUAUGAGAUGUGUGUGUAUGAUGUGAGAUGUGAGUGUGUGAUGUGAGAUGUGUGUAUGUGAGAUGUGUGUGUGUGUGUGUGUGUGUGUGAUGUGAGUCACCCAAAGGUCCCUAUGUUAUUGAUUUUCAAAUGCUCUUGCGGUCGCACUAGUGUGGAAUUCUCGGGUGUCAAGG
B6: ENSMUSG00000058297.26|Spock2|95:99;103:116;125:136;150:156;165:174;180:205 (ssRNA)
RNA: GGGAGUUCUACAGUCCGACGAUCGCUUCGAUAUCCGCAUGCUAGGCCAGAAGAGACCUGGACAACAGCAGGCAACUUAGCAAAUGGAUCCGGAAGUCAGUGCGGAGGACCCUGGCUCCAGUGGGGGAGGACUGGGGACACACGCUACACACAUACACACAUAUGAGAACACACACAUACAUGUGAGAUGUGACACACACAUGUGAGAACACACAUACUGAGAACACACACACACACACACACACACACAUGUGAGUCACCCAAAGGUCCCUAUGUUAUUGAUUUUCAAAUGCACACUUUCACACUCUUGCGGUCGCACUAGUGUGGAAUUCUCGGGUGUCAAGG
B7: ENSMUSG00000058297.22|Spock2|119:123;127:140;149:160;174:180;189:198;204:229 (ssRNA)
RNA: GGGAGUUCUACAGUCCGACGAUCGCUUCGAUAUCCGCAUGCUAAGGGUGCCGACGGCCAGAAAGACAGGCCAGAAGAGACCUGGACAACAGCAGGCAACUUAGCAAAUGGAUCCGGAAGUCAGUGCGGAGGACCCUGGCUCCAGUGGGGGAGGACUGGGGACACACGCUACACACAUACACACAUAUGAGAACACACACAUACAUGUGAGAUGUGACACACACAUGUGAGAACACACAUACUGAGAACACACACACACACACACACACACACAUGUGAGUCACCCAAAGGUCCCUAUGUUAUUCUCUUGCGGUCGCACUAGUGUGGAAUUCUCGGGUGUCAAGG
B8: ENSMUSG00000061578.90|Ksr2|236:240 (ssRNA)
RNA: GGGAGUUCUACAGUCCGACGAUCGCUUCGAUAUCCGCAUGCUAUCUGAUUUUAGAGGUCCCAUUCCAAGAUGGAAGUCACCGGUUGCCGCUGAGCACACAAUUCUGAAGGACAGUAGGCAGUCCUGCAGGUCUUUUUUAGCACAGGGCCUCUCUGGGGACCAGUCCCUGGCCUUCACCCUUCUCCCAUUUUGUAAGAACACUGUUCUAACUCACCUCAUGCCCACGCUACCCUGGGCAACUGGAGAACACCAUAGCGUUUCAGCUGAUGUGACAUUUGCACACACCUUUACCAGUUCACCAUCCUCUUGCGGUCGCACUAGUGUGGAAUUCUCGGGUGUCAAGG
B9: ENSMUSG00000090935.515|Synj2bp (ssRNA)
RNA: GGGAGUUCUACAGUCCGACGAUCGCUUCGAUAUCCGCAUGCUAUGGAGGCCCAGUGUCUGCUACCCUUCUUGUAUCUGAUGGCAUGGGUAACAGCUCUGCCAUGGGCCUGCUUACUUCUAGUAUUCACCUCAGGGCUUGGAAAUUGGUUUUGAAAGGCUUUUAGACAUAGAAAGUAAAACUAAUGGCAAGGAGGAUAAAACACUGUUGUGUGUUGUAUUGUUGAUCUAAAUAAAAAAUAUCAUUGGUAGAAGUUUUACUUUGGUUGAUAAGGAUUCUGAUAACAUUUGGGUCUCCUUAGGAAACUCUUGCGGUCGCACUAGUGUGGAAUUCUCGGGUGUCAAGG

target: TDP-43 (Homo sapiens, UniProt Q13148 1-414); experiment: RNA Bind-n-Seq with designed 260-mer pool; 25 mM Tris-HCl, 150 mM KCl, 3 mM MgCl2, BSA (printed 500 mg/mL), 20 units/mL SUPERase IN; pH not stated; 500 nM RNA pool, 1 h, 4 C; TDP-43 5, 50, 500 nM; high values mean tight binding; details: protein: recombinant; tags: SBP (GST cleaved off with PreScission; pGEX-GST-SBP)
How it was run: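 An in vitro-transcribed pool of 260-nt 3′ UTR oligos (500 nM) was incubated for 1 h at 4 °C with recombinant SBP-tagged TDP-43 at 5, 50 or 500 nM held on streptavidin beads. The buffer contained 25 mM Tris-HCl, 150 mM KCl, 3 mM MgCl2, BSA and SUPERase IN. Biotin-eluted bound RNA was sequenced, and binding, R, is each oligo's normalized read abundance in the bound sample over that in input.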

Chain of TDP-43 (Q13148 whole entry): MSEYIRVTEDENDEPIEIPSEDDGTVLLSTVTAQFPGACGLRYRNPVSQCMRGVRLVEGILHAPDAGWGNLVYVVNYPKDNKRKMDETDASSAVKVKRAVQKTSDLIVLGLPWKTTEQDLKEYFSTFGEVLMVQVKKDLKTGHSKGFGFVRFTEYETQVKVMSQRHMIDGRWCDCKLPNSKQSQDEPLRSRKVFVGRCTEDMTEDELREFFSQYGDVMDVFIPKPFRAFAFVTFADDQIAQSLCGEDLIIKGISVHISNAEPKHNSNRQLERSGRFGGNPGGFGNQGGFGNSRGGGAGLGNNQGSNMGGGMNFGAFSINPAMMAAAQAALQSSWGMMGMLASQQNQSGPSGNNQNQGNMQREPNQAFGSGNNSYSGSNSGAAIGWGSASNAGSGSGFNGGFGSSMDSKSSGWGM

Row | Binder | binding signal
1 | B1 | 6.34 R (bound/input frequency ratio)
2 | B2 | 6.77 R (bound/input frequency ratio)
3 | B3 | 6.74 R (bound/input frequency ratio)
4 | B4 | 4.42 R (bound/input frequency ratio)
5 | B5 | 9.99 R (bound/input frequency ratio)
6 | B6 | 3.09 R (bound/input frequency ratio)
7 | B7 | 2.11 R (bound/input frequency ratio)
8 | B8 | 0.502 R (bound/input frequency ratio)
9 | B9 | 0.412 R (bound/input frequency ratio)
